hgDAF-12 ag = hgDAF-12 agonism, primary luciferase screen; HEK293 GAL4-hgDAF12 UAS-luciferase reporter, agonist luminescence; normalized to butyrate control; hit rate 1.8% among 370,000; activation, % at 6.8 µM; AID 687014;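 active = activation above a cutoff set at the mean of all screened compounds plus 3 SD, cut at about 10% in these data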;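 note: 0% = DMSO wells and 100% = sodium butyrate wells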
hcDAF12 agonist = activates DAF-12 receptor from parasite H. contortus | activation, % at 6.8 µM | HEK293 hcDAF-12 lit1-tk-luc reporter, luminescence; 0% DMSO, 100% Δ7-dafachronic acid | hit rate 1.4% among 370,000;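 active = activation above the mean of all tested compounds plus 3 SD, cut at about 5.5% in these data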;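 note: 100% = response to 3 µM Δ7-dafachronic acid high control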
ssDAF12 agonist = activates DAF-12 receptor from parasite S. stercoralis; HEK293 ssDAF-12/GRIP1 lit1-tk-luc reporter, luminescence; % of 3 µM dafachronic acid response; activation, % at 6.8 µM; hit rate 1% among 370,000; AID 652126;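 active = activation above the mean over all tested compounds plus 3 SD, cut at about 0.9% in these data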;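 note: 0% = DMSO-only wells and 100% = 3 µM delta7-dafachronic acid wells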
DAX1 inh-1 = DAX1 (NR0B1) inhibition, primary screen | AID 652010 | hit rate 1.1% among 370,000 | inhibition, % at 6.8 µM | HEK293T StAR-luciferase reporter, SF-1/DAX-1 repression relief;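 active = inhibition above the mean over all tested compounds plus 3 SD, cut at about 3.6% in these data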;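 note: 0% = DAX-1 cells with DMSO and 100% = cells lacking DAX-1 with DMSO; higher inhibition means more luminescence from relief of DAX-1 repression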
DAX1 inh-2 = inhibitors of human orphan nuclear receptor DAX1 (NR0B1); P51843; HEK293 Gal4-DAX1 luciferase reporter, luminescence; inhibition, % at 6.75 µM; hit rate 0.99% among 340,000;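 active = inhibition above the mean over all tested compounds plus 3 SD, cut at about 4.2% in these data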;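 note: 0% = DAX1-transfected cells with DMSO and 100% = empty-vector control cells with DMSO; inhibition shows as a rise in luminescence from relieved DAX1 repression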
Target sequence (P51843 207-470 limits assumed): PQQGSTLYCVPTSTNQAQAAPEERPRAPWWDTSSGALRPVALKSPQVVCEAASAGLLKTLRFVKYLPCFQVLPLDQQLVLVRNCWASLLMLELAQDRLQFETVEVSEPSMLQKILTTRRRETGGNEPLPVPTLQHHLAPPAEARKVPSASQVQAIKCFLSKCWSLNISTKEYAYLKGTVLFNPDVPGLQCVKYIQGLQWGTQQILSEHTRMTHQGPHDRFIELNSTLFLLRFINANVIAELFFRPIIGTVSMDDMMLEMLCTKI
AHR activator = activates the human aryl hydrocarbon receptor; P35869; AHR-responsive luciferase reporter cells, luminescence; activation, % at 5 µM; hit rate 2.5% among 320,000; in the data active = activation above about 47%;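 note: 0% = vehicle wells and 100% = reference agonist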
An asterisk follows results filed as active; nt = no result given. In the library only some 5.7% were active in any assay of this set; here they are far more common.

SMILES	hgDAF-12 ag	hcDAF12 agonist	ssDAF12 agonist	DAX1 inh-1	DAX1 inh-2	AHR activator
CCCc1cc(=O)[nH]c2nnc(SCC(=O)Nc3nccs3)n12	-2	0	0	0	1	-3
CCNC(=O)CSc1nc(-c2ccc(F)cc2)cs1	2	-1	-1	2	-1	1
CCOC(=O)C1CCN(C(=O)CCc2nnc3ccc(N4CCN(C)CC4)nn23)CC1	1	0	-1	0	1	3
C/C(=N\NC(=O)c1cc(-c2ccccc2)nc2ccccc12)c1ccc(Cl)cc1	2	-1	-1	0	nt	nt
CCOc1cc(N(CC)CC)ccc1/C=C(/C#N)c1nc2ccccc2[nH]1	2	-1	-1	0	6.5*	6
CC(CCN1CCC(C(O)(c2ccccc2)c2ccccc2)CC1)Oc1cc(F)cc(C#N)c1 (configuration not stated)	-1	3	-1	0	nt	nt
CC1CCN(C(=O)COC(=O)c2ccc3c(c2)OCO3)CC1	12*	2	-1	1	1	3
COc1cc(C=NCc2ccccc2)ccc1O	0	0	-1	0	1	nt
O=C(CSc1nc2ncc(Cl)cc2[nH]1)c1c[nH]c2ccccc12	0	2	-1	0	2	60*
OCCN(Cc1ccccc1)CC(O)COc1ccc(-c2ccccc2)cc1 (configuration not stated)	-1	-1	-1	0	1	4
COc1cccc(CN(C)CC(=O)Nc2sc3c(c2C#N)CCC3)c1OC	0	-1	-2	0	2	-7
CC(C)CCC1(C)NC(=O)N(CC(=O)NCC(=O)Nc2ccc(F)c(F)c2F)C1=O (configuration not stated)	-3	2	0	0	-1	1
CC(=O)c1cccc(NC(=O)Nc2c(C)nn(C)c2C)c1	0	-1	-1	0	1	9
O=C1CC(C(=O)NCc2ccccc2)N=C(N2CCCCC2)N1 (configuration not stated)	-1	-1	-1	0	1	1
CCOC(=O)C1C(c2ccc3c(c2)OCO3)NC(=O)NC1(O)C(F)(F)F (configuration not stated)	-1	0	-1	1	0	17
CSc1ccccc1NC(=O)COc1ccc2c(c1)OCO2	6	0	-1	2	1	3
Cc1cc(NC(=O)Nc2ccc(Cl)c(Cl)c2)n(-c2ccccc2)n1	1	0	-2	0	4.8*	5
Cc1nc2cnccc2n1C	0	2	-1	0	1	3
CC(=O)c1ccccc1NC(=O)COC(=O)CCC1CCCC1	2	2	0	0	0	9
CC(C)c1ccc(C2NC(=O)c3ccccc3O2)cc1 (configuration not stated)	5	2	-1	1	1	-1
CCOC(=O)C1(Cc2cccc(OC)c2)CCCN(C(=O)CNC(C)=O)C1 (configuration not stated)	13*	3	0	1	2	2
CC(=O)N1CSCC1C(=O)NNS(=O)(=O)c1cccc(C(F)(F)F)c1 (configuration not stated)	1	-1	-1	0	6.3*	0
O=C(c1ccco1)N1CCN(C(=O)c2ccc(COc3ccc4c(c3)CCC4)o2)CC1	-1	-1	-1	-1	-2	15
CCc1ccc2nc(NC(=O)c3cc(C)on3)sc2c1	12*	5	0	-1	-2	18
O=C(O)Cc1ccc(C(=O)CSc2ccccc2)s1	0	0	-1	0	2	-1
SMILES	hgDAF-12 ag	hcDAF12 agonist	ssDAF12 agonist	DAX1 inh-1	DAX1 inh-2	AHR activator
COc1cccc(/C=N/n2c(-c3n[nH]c4c3CCC4)n[nH]c2=S)c1OC	0	0	-1	0	1	51*
Cc1ccc(SSc2cc(C)ccc2N)c(N)c1	-8	4	0	0	0	58*
CN(C)c1ccc(C(=O)Nc2cccc(S(=O)(=O)NC3=NCCCCC3)c2)cc1	0	1	-1	-1	0	8
N#Cc1ccc(-c2nc3c4ccccc4ccn3c2Cc2ccsc2)cc1	3	3	1.5*	0	nt	nt
CCOC(=O)c1ccc(NC(=S)NNC(=O)COC)cc1	-2	1	-2	0	2	4
CC1CCCC/C1=N\NC(=S)Nc1ccccc1 (configuration not stated)	6	1	0	1	3	60*
Fc1cccc(/C=N/Nc2nccnc2Cl)c1	13*	4	1	2	3	24
COC(=O)[C@@]12CCCCC3=C1N(CCC3)C(=O)[C@H]2CC(=O)NCc1cccs1	4	-2	-1	0	nt	nt
O=C(CCO)c1ccc(O)cc1	3	-1	-1	1	4.3*	0
Nc1c(C(=O)N/N=C/c2cccnc2)oc2nc(-c3ccco3)cc(-c3ccco3)c12	1	3	0.9*	-1	nt	15
O=S(=O)(Nc1cccc2ccccc12)c1cccs1	0	6.1*	-1	0	1	25
O=C(CSc1nnc(C2COc3ccccc3O2)o1)Nc1nccs1 (configuration not stated)	nt	nt	nt	nt	4.4*	2
C#Cc1ccc([C@H]2C=C(C(=O)OCC=C)O[C@@H](OCc3ccc(CO)cc3)C2)cc1	2	-1	-2	0	0	11
CN(C)S(=O)(=O)c1ccc(N2CCCC2)c(C(=O)Nc2nc3ccccc3s2)c1	3	4	1.9*	1	-1	26
COc1ccc(CSc2nnc3[nH]c(=O)cc(N)n23)cc1	1	3	3.7*	0	-1	-1
Cc1sc2ncnc(NCc3ccco3)c2c1C	-2	-4	-2	-2	-3	3
CCCCCC[n+]1c(-c2ccccc2)csc1Nc1ccccc1	0	-1	-1	0	0	2
O=C(CSc1nnc(Cc2cccs2)n1CCc1ccccc1)N1CCCc2ccccc21	-3	2	-1	-1	-1	5
Cc1cc(N2CCOCC2)ccc1/C=C1\SC(=O)N(C(C)C)C1=O	4	0	-2	0	5.6*	-2
S=C(Nc1cccnc1)N1CCc2ccccc21	2	6.4*	0	0	0	30
CCCCNC(=S)N/N=C/c1sccc1C	11*	-1	-1	-1	2	24
O=S1(=O)CC(O)C(N(CCO)C(=S)Nc2ccccc2)C1 (configuration not stated)	-1	1	-1	0	5.3*	-1
OC1(C#Cc2c(-c3ccsc3)sc3ccccc23)CCCCC1	0	-1	-1	0	nt	nt
